Results reported in PubChem BioAssay AID624330 (Southern Research Specialized Biocontainment Screening …, 2012).
Values joined by “and” are separate entries in the source; they are usually repeats but may differ in a detail not shown here. Equal values may be shown once. About 2,100 (0.62%) of roughly 340,000 compounds were called active.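 The calls were made as follows: active = first-screen hits whose inhibition reached a set limit at any dose in the follow-up dose series; inconclusive = inhibition above the set first-screen limit but never retested; inactive = the rest.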 A selection follows. Potency and affinity values are given separately.

Molecular target: Rac GTPase-activating protein 1 (Homo sapiens) (UniProt Q9H0H5)
Sequence (Q9H0H5 whole entry, looked up): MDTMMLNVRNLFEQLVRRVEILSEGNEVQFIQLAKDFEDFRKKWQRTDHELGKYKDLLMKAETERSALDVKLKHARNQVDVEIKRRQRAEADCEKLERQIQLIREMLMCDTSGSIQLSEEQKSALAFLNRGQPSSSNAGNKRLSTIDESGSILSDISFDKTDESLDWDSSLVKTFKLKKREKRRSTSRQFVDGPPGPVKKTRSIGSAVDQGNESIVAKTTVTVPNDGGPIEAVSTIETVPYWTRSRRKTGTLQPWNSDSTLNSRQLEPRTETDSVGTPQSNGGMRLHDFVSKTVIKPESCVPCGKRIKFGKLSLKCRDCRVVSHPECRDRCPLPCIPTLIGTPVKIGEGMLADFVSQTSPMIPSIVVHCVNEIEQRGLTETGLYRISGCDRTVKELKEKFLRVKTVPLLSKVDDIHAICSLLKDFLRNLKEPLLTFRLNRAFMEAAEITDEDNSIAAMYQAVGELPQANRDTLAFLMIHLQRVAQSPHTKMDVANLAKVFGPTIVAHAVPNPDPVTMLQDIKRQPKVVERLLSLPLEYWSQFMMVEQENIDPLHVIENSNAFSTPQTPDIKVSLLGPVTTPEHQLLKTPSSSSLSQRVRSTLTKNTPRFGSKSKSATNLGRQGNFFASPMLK
Experiment: MgcRacGAP GTPase-activating activity inhibitors, confirmation, biochemical, ADP Hunter fluorescence, primary and confirmatory (AID 624330);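 also: fluorescence reports GDP produced by GAP-driven GTP hydrolysis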
Conditions: MgcRacGAP-stimulated Rac1 GTP hydrolysis, at 30 µM, hits give high values, GST-tagged Rac1 F28L mutant substrate

inhibition, inactive:
O=[N+]([O-])c1ccc(N2CCCCC2)nc1N1CCCCC1 2.43%
O=C(COC(=O)C1CCN(c2ccc(C(F)(F)F)cn2)CC1)NCc1ccccc1 2.35%
CC12CCC(=O)N1C(C(=O)OCC(=O)Nc1ccc(S(N)(=O)=O)cc1)CS2 (stereo not given) 0.82%
N#Cc1ccc(-c2csc(NC(=O)c3ccc(N4C(=O)CCC4=O)cc3)n2)cc1 6.12%
CCCCOc1ccc(/C=c2\sc3ncnn3c2=O)cc1 8.68%
O=c1/c(=C/c2cccc3ccccc23)sc2ncnn12 17.9%
CN1CCN(C(=O)CN(C)S(=O)(=O)c2cc(Cl)ccc2Cl)CC1 1.86%
COc1ccccc1CNCC(=O)Nc1ccc(C(F)(F)F)cc1 25%
COc1ccccc1CNCC(=O)Nc1ccc(C#N)cc1 31.8%
COc1ccccc1CNC(=O)Cc1ccc(C)cc1 4.63%
COc1ccc(CNCC(=O)Nc2ccccc2-n2cccc2)cc1 36.5%
O=C(CNCc1ccco1)Nc1ccccc1-n1cccc1 12.8%
O=C1CN(C(=O)CNCc2ccccc2)c2ccccc2N1 23.4%
COc1ccccc1CNC(=O)CNC(=O)N1CC(=O)Nc2ccccc21 10.5%
COc1ccccc1CNCc1ccc(C)cc1 7.48%
O=CNc1ccccc1Oc1ccccc1 8.55%
Cc1ccc(N(C(=O)c2snc(C(N)=O)c2N)C(C(=O)NC2CCCC2)c2ccc(C)o2)cc1 (stereo not given) 2.21%
CC(=O)c1ccc(NC(=O)CSc2nnc(C3CC3)n2C)cc1 -6.69%
O=C(CSc1cn(CCNC(=O)c2ccc3ccccc3c2)c2ccccc12)NCc1ccco1 11.1%
CC(C)C(=O)Nc1ccc2c(c1)nc1n2CCSC1 5.79%
Cc1ccccc1OCC(O)CN1CCC(C)CC1 (stereo not given) 8.53%
CC1CCN(CC(O)COc2ccc(OCC(O)CN3CCC(C)CC3)cc2)CC1 (stereo not given) 15.7%
Cn1ccnc1C(=O)c1cc(SCC(=O)N2CCOCC2)nc2ccccc12 -0.39%
S=C1SC2(CCCCCC2)NC2=C1CCCCC2 8.68%
CCOC(=O)CCSc1nc(C)c2cc(C)ccc2n1 5.59%
Cc1ccc(Oc2coc3cc(OC(=O)c4cccs4)ccc3c2=O)cc1 1.09%
Cc1c(O)ccc2c(=O)c(Oc3ccccc3)coc12 9.78%
CC1NC(=O)c2cc3ccccc3cc2-n2c1nc1cc(Cl)ccc1c2=O (stereo not given) 9.82%
CC(Oc1ccc(Cl)cc1)C(=O)Nc1ccccc1N1CCOCC1 (stereo not given) 2.3%
NN1C(=O)/C(=C2/Sc3ccccc3N2CCCS(=O)(=O)O)SC1=S 12.5%
CCN1/C(=C2/SC(=S)NC2=O)Sc2ccccc21 1.71%
CCOC(=O)N1CCN(S(=O)(=O)c2c(C)nc3sccn3c2=O)CC1 8.06%
COc1ccc(C=C2CS(=O)(=O)CC(=Cc3ccc(OC)cc3)C2=O)cc1 8.37%
O=C1/C(=C\c2ccc([N+](=O)[O-])cc2)CCc2ccccc21 2.14%
O=[N+]([O-])c1ccc(N2CCN(S(=O)(=O)c3ccc(Cl)c(Cl)c3)CC2)cc1NCCN1CCOCC1 -6.11%
COc1ccccc1NC(=O)c1cc2ccc(O)cc2o/c1=N\O 16.6%
COc1ccc2o/c(=N\O)c(C(=O)Nc3ccc(C)cc3)cc2c1 6.76%
CCOC(=O)C1=CN(Cc2cccc(-c3ccc(F)cc3)c2)S(=O)(=O)N(C)C1C (stereo not given) 8.9%
Cc1cc(C)nc(Nc2ccc(Cl)cc2C)n1 4.71%
Cc1nc2sc(C(c3cccs3)N3CCC4(CC3)OCCO4)c(O)n2n1 (stereo not given) 1.65%
Cc1cc(C)c2ccc(=O)n(CC(=O)N/N=C/c3ccccc3Cl)c2n1 5.91%
COc1cc2[nH]c3ccccc3c2cc1C -5.8%
Cc1ccc(C)c2c1[nH]c1ccccc12 10.6%
Cc1ccc(C(C)C)c(OC/C(O)=C(\C#N)c2nc3ccccc3[nH]2)c1 6.88%
CC1(C)C(c2ccccc2)=[N+]([O-])C2(CCCCC2=O)N1O (stereo not given) 1.13%
CCOC(=O)C1CCN(S(=O)(=O)CCNC(=O)c2ccc(F)cc2)CC1 6.46%
Oc1ccc(N=Nc2ccc(Br)cc2)c(O)c1 12.2%
O=[N+]([O-])c1ccc(N=Nc2ccc(O)cc2O)cc1 7.64%
O=S(=O)(O)c1cc(O)ccc1O 4.04%
O=S(=O)(O)c1cccc2c(N=Nc3ccc(O)c4ncccc34)cccc12 18.4%
O=C(Cc1ccc(F)cc1)NC(Cc1c[nH]c2ccccc12)C(=O)O (stereo not given) -3.39%
Cc1c(Cl)cnc(NC(=O)CSc2nnnn2C)c1Cl 3.41%
CN1CCN(CCCN2c3ccccc3Sc3ccc(C(F)(F)F)cc32)CC1 7.89% and 12.7% and 6.18%
CN(C)CCCN1c2ccccc2Sc2ccc(Cl)cc21 22% and 17.9%
CC(=O)c1ccc2c(c1)N(CCCN(C)C)c1ccccc1S2 12.4%
OCCN1CCN(CCCN2c3ccccc3Sc3ccc(Cl)cc32)CC1 31.9%
CNc1ccc(/C=C/C(=O)c2cccc3ccccc23)cc1[N+](=O)[O-] 1.28%
CCN(C(=O)COC(=O)/C=C/c1c(C)nn(-c2ccccc2)c1C)C1CCS(=O)(=O)C1 (stereo not given) 5.67%
CC(=O)c1ccc(NC(=O)CN2CCN(c3ccccc3)CC2)cc1 5.48%
COc1ccc2[nH]c3c(=O)n(CCCCC(=O)N4CCCC4)c(=S)[nH]c3c2c1 23.1%
COc1ccc2[nH]c3c(=O)n(Cc4ccc(C(=O)N5CCCC5)cc4)c(=S)[nH]c3c2c1 4.08%
CC[C@H](C)NC(=O)CCCCCn1c(=S)[nH]c2c([nH]c3ccc(OC)cc32)c1=O 3.32%
COc1ccc2[nH]c3c(=O)n(Cc4ccc(C(=O)N5CCCCCC5)cc4)c(=S)[nH]c3c2c1 6.08%
CC(C)(CO)CNC(=O)CCc1nnc(-c2ccc(-c3ccccc3)cc2)o1 9.2%
CC(OC(=O)c1ccc(-c2ccc(O)cc2)cc1)C(=O)NC1CCCCC1C (stereo not given) 8.27%
CC(C)CN1CCC(Oc2cccc(C(=O)NCCc3ccccc3)c2)CC1 11.2%
CC(=O)c1sc(NC(=O)c2cccc(N3C(=O)CCC3=O)c2)nc1-c1ccccc1 2.55%
C[C@@H]1CN([C@@H](C)CO)C(=O)CCCn2nncc2CO[C@H]1CN(C)S(=O)(=O)c1ccc2c(c1)OCCCO2 7.05%
Cc1ccc([C@@H]2C[C@H]3[C@@H](CN2S(=O)(=O)c2ccc(Cl)cc2)C(=O)C[C@@H](c2ccccc2)N3S(=O)(=O)c2ccc(C)cc2)cc1 17.6%
Cc1ccc(C2/C=C\CC(NC(=O)OCC3c4ccccc4-c4ccccc43)CC(=O)N2Cc2ccccc2)cc1 (stereo not given) 7.21%
CCCC1=[N+](CC(C)=O)CCn2c(C)ccc21 -4.62%
Cc1c(-c2ccccc2)cn2c1-c1ccc(C)n1CC2 5.62%
COc1cc2c(cc1NC(=O)CSc1nc3cc(Cl)ccc3s1)oc1ccccc12 5.98%
CCc1ccc(-c2nn(Cc3ccccc3)cc2C(=O)NCC2CCCO2)cc1 (stereo not given) 0.77%
CC(=O)Nc1ccc(/C=N/NC(=O)c2cc(-c3ccco3)nc3ccccc23)cc1 6.26%
O=C(N/N=C/c1cccc(F)c1)c1cc(-c2ccco2)nc2ccccc12 7.31%
CSc1nc(C)c(C(=O)C[n+]2ccccc2)cc1C#N 5.97%
FC(F)(F)c1cccc(N2CCN(Cc3ccoc3)CC2)c1 9.97%
COc1ccc(-n2c(=S)[nH]c3cc(C(=O)O)ccc3c2=O)cc1 1.88%
COc1ccc(OC)c(N)c1 18.5%
COc1ccc(C(=O)c2ccc(OC)c(N)c2)cc1N 4.59%
Cc1ccc(N=Nc2ccc(N)cc2C)c(S(N)(=O)=O)c1 13.8%
Cc1cc(N=Nc2c(O)c3ccccc3[nH]c2=O)ccc1N=Nc1ccc(C(=O)N(C)C)cc1 6.51%
COc1ccc(N=Nc2ccc(N)nc2N)cc1 18.6%
COc1cc(S(N)(=O)=O)c(OC)cc1N 7.46%
CCCNS(=O)(=O)c1ccc(CCC(=O)NCCc2ccc(OC)c(OC)c2)cc1 1.4%
NC(N)=NC1=NC(=O)/C(=C/c2ccccc2-n2cccn2)S1 10.9%
CC1(C)CC(=O)C(C=Nc2ccc(NC3=C(C#N)C(=O)CC(C)(C)C3)cc2)=C(O)C1 7.44%
CC(/C=N/O)Cc1ccc2c(c1)OCO2 (stereo not given) 2.11%
COc1ccc(C2C(C(=O)NCc3ccco3)c3ccccc3C(=O)N2C)cc1 (stereo not given) 0.04%
CC1=C(C(=O)N(C)C)CC(CC(=O)NC2CCCC2)C(=O)N1CCC1=CCCCC1 (stereo not given) 14.5%
O=C(CNC(=O)c1ccccc1Br)N/N=C/c1cccs1 0.32%
CCn1c2ccccc2c2cc(NC(=O)CC(C)=O)ccc21 8.51%
CCn1c2ccccc2c(=O)c2ccccc21 5.08%
CCn1c2ccccc2c2cc(CC(N)=O)ccc21 8.07%
CCn1c2ccccc2c2cc(CNCCCN3CCOCC3)ccc21 20.3%
COc1ccc(CNCc2ccc3ccccc3c2)c(OC)c1 28.9%
COc1cccc(CNCc2ccc(OC)cc2OC)c1 22.9%
CCCC(=O)Nc1ccc2c(c1)c1ccccc1n2CC 10.5%
CCn1c2ccccc2c2cc(NC(C)=O)ccc21 6.13%
